Test [1] is described as follows: qHTS assay for measurement of the activity of small molecule inhibitors on Zika virus induced Caspase-3 activity in human astrocytoma cells (AID 1224859).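 Further: plate controls were ZIKV-infected untreated cells for no effect and uninfected cells for full effect.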 The method in brief: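 SNB-19 astrocytoma cells, 250/well, pretreated 1 h with compounds, then Zika virus at 2 FFU/cell for 6 h at 37 C; Caspase-Glo 3/7 luminescence after 30 min; percent inhibition normalised to uninfected and infected controls.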

For test [2], the target named is Atrial natriuretic peptide receptor 1 (Homo sapiens) (UniProt P16066). The experiment in a line: Natriuretic polypeptide receptor (hNpr1) antagonism - Pilot screen (AID 1347049; calls by dose curve;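 further: agonist-evoked cGMP luminescence read 20 min after hNppA addition; series mostly up to about 58 µM; on the % scale 0 is the no-effect control and ±100 the full control effect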). The method in brief:
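Readout is cGMP-driven firefly luciferase luminescence in HEK293 cells carrying hNpr1 and a PDE5-domain GloSensor, read before and 20 min after 0.1 nM hNppA stimulation. Cells had 2% substrate reagent for 2 h and test compound for 30 min.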

Test [3] concerns the target Atrial natriuretic peptide receptor 2 (Homo sapiens) (UniProt P20594). The experiment in a line: Natriuretic polypeptide receptor (hNpr2) antagonism - Pilot subtype selectivity assay (AID 1347050; calls by dose curve; further: on the % scale 0 is the no-effect control and ±100 the full control effect). The method in brief: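 Pilot selectivity screen against hNpr2: HEK293 cGMP-sensor cells are treated with LOPAC1280 compounds, then with hNppC peptide at 1 nM final. The cGMP-driven luminescence change over 20 min at room temperature is the read-out.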

Test [4] can be described thus: NS1 protein of Zika virus - qHTS assay to identify small molecule inhibitors in human HEK 293 cells (AID 1347053).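 Further: series mostly up to about 46 µM; plate controls were infected untreated cells for no effect and uninfected cells for full effect; nearly all actives have a fitted effect of over 55% in size.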 The method in brief: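 HEK 293 cells pretreated with compound for 1 h, then infected with ZIKV MR766 (MOI 0.5) for 24 h at 37 C. NS1 detected by TR-FRET with two anti-NS1 antibodies; normalized to uninfected (0%) and infected (100%) wells.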
On the technique in general: Quantitative high-throughput screening tests each substance at several concentrations.

The target of test [5] is T1, Tyrosine-protein phosphatase non-receptor type substrate 1 (Homo sapiens) + Leukocyte surface antigen CD47 (Homo sapiens) (UniProt P78324+Q08722). The test can be described thus: CD47-SIRPalpha protein protein interaction - LANCE assay qHTS validation (AID 1347057; active means well fitted curve in the direction sought with a large enough effect in the signal ratio, with a control signal flat, not every such curve was filed as active; the % refers to the signal ratio; further: series mostly up to about 38 µM; 0% is about no effect). The method in brief: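 First, His-tagged CD47 and Eu-labelled anti-His antibody met the compound for 30 min; next, site-specifically biotinylated SIRPalpha was added for 30 min; finally streptavidin-APC was added before reading the TR-FRET ratio.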
T1 sequence (P78324 whole entry, looked up): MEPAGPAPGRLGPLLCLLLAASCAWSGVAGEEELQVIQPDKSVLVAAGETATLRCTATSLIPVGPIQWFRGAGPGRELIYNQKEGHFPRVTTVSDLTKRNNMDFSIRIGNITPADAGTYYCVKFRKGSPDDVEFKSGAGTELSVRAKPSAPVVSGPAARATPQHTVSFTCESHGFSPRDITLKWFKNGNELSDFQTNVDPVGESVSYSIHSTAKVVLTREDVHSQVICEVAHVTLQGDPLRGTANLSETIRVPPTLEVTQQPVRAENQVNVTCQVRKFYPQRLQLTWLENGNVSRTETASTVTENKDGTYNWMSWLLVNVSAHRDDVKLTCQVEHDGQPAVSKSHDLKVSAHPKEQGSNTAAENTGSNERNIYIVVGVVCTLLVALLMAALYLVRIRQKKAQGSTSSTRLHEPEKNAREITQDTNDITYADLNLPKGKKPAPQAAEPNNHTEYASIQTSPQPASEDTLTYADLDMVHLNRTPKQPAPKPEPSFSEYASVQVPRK
T1 sequence (Q08722 whole entry, looked up): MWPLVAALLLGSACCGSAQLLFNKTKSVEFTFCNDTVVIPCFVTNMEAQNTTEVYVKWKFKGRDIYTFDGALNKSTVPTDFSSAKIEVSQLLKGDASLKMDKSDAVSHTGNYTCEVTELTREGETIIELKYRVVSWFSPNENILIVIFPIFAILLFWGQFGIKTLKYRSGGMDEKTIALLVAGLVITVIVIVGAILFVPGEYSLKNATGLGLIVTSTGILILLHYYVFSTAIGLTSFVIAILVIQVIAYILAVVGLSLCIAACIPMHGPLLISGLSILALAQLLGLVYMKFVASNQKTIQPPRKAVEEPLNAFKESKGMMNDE

Test [6] deals with T1, Tyrosine-protein phosphatase non-receptor type substrate 1 (Homo sapiens) + Leukocyte surface antigen CD47 (Homo sapiens). The test can be described thus: CD47-SIRPalpha protein protein interaction - HTRF assay qHTS validation (AID 1347058; active means well fitted curve in the direction sought with a large enough effect in the signal ratio, not every such curve was filed as active; the % refers to the signal ratio;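 further: recombinant soluble extracellular CD47 with His tag and biotinylated SIRPalpha domains; series mostly up to about 38 µM; 0% is about no effect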). The method in brief: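 TR-FRET read (Ch1/Ch2 ratio) of soluble extracellular CD47 and Avi-biotinylated SIRPalpha domains in PBS pH 7.4 with 0.05% IGEPAL; 7-point compound titration. Sequential 30 min room-temperature steps; non-biotinylated SIRPalpha as control inhibitor.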
For orientation: In TR-FRET formats the signal depends on donor and acceptor labels being close together.

For test [7] the target is unchanged. The experiment in a line: CD47-SIRPalpha protein protein interaction - Alpha assay qHTS validation (AID 1347059).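 Further: bead proximity luminescence from CD47 binding SIRPalpha after compound preincubation with SIRPalpha; on the % scale 0 is the no-effect control and ±100 the full control effect.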 The method in brief:
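Binding is measured by AlphaScreen proximity: Ni-NTA acceptor beads capture His-CD47, streptavidin donor beads capture biotin-SIRPalpha. Each of three additions (SIRPalpha with compound, CD47, beads) incubates 30 min at room temperature protected from light.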

The target of test [8] is Parathyroid hormone/parathyroid hormone-related peptide receptor (Homo sapiens) (UniProt Q03431). The test can be described thus: qHTS for PTHR1 Agonists: Optimization Screen against the NCGC LOPAC library (AID 1347079).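 Further: GloSensor cAMP luminescence in HEK-293 GP2 cells expressing human PTHR1 with IBMX; 0% is about no effect.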 The method in brief: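 Compounds were tested across a qHTS titration. PTHR1-expressing GP2 cells report cAMP rises via GloSensor luminescence after 1 hr compound exposure at 37C with IBMX present.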
Sequence of Parathyroid hormone/parathyroid hormone-related peptide receptor (Homo sapiens) (Q03431 whole entry, looked up): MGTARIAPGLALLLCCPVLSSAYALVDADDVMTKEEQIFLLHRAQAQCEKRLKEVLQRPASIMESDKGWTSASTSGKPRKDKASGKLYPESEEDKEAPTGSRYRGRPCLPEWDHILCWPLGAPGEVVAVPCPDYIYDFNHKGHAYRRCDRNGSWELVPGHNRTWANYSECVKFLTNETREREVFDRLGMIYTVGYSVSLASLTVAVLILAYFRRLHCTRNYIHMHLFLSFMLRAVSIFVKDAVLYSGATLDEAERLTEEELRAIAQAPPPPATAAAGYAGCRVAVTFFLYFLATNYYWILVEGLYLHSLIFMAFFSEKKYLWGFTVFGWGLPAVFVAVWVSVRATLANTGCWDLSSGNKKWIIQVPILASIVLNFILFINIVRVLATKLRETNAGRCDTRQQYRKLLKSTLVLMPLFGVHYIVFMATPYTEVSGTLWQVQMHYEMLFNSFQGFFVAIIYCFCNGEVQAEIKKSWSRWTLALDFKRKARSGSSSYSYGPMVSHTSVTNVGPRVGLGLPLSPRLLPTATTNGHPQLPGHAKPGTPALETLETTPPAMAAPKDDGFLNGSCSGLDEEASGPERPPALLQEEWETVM

The target of test [9] is N-terminal Xaa-Pro-Lys N-methyltransferase 1 (Homo sapiens) (UniProt Q9BV86). The test can be described thus: qHTS Assay for Inhibitors of N-terminal methyltransferase 1 (NTMT1): LOPAC validation of the NTMT1 SAHH-coupled ThioGlo3 Assay (AID 1347143).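 Further: SAH from peptide methylation measured as thiol fluorescence via SAHH coupling and ThioGlo3; nearly all actives have a fitted effect of over 70% in size.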 Further: potency means the concentration at half of the fitted maximal effect. A digest of the protocol:
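Inhibition of NTMT1 methylation of peptide SPKRIA is followed by converting SAH with SAHH and labelling the released thiol with ThioGlo3. Plates are read at 340/450nm before and 30 min after reagent addition, both at room temperature.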

In test [10] the test system is Zika virus NS2B-NS3 protease (unlinked). The experiment in a line: Optimization of GU AMC qHTS for Zika virus inhibitors: Unlinked NS2B-NS3 protease assay (AID 1347151). Further: nearly all actives have a fitted effect of over 80% in size. Further: potency means the concentration at half of the fitted maximal effect.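 On activity change, negative = inhibition: series mostly up to about 52 µM; 0% = no-inhibitor control and -100% = no-enzyme control.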 A digest of the protocol: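 Unlinked protease (25 nM final); buffer 10 mM Tris-HCl pH 8.0 + 0.01% Tween 20; AMC substrate; 15 min RT, dark; Δfluorescence normalized to no-inhibitor/no-enzyme controls; 4-parameter Hill fit.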

Test [11] can be described thus: Natriuretic polypeptide receptor (hNpr1) antagonism - Pilot counterscreen GloSensor control cell line (AID 1347045; calls by dose curve; further: series mostly up to about 38 µM; on the % scale 0 is the no-effect control and ±100 the full control effect). A digest of the protocol:
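This counterscreen uses HEK293 cells expressing the GIP/pGS-40F cGMP biosensor. Compound-treated cells are challenged with 50 uM sodium nitroprusside, and the luciferase signal is compared before and after stimulation.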
In general terms: The purpose of a counterscreen is to sort out artefacts and off-target activity.

In test [12] the test system is Zika virus NS2B-NS3 protease (unlinked complex). The test can be described thus: Confirmatory screen GU AMC qHTS for Zika virus inhibitors (AID 1347153).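 Further: percent inhibition with 0% = no inhibitor control and 100% = no enzyme control; nearly all actives have a fitted effect of over 70% in size.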 The method in brief: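 Unlinked NS2B-NS3 complex (25 nM) in 10 mM Tris-HCl pH 8.0, 0.01% Tween 20 preincubated 15 min with compound, then 10 microM Bz-Nle-KRR-AMC (Km 18.3 µM). Fluorescence change over 15 min, normalized, Hill-fitted.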

Values without a mark were called inactive. Inconclusive results are not listed. Activity calls are given as the source filed them. Unless noted, the call rests on the fitted dose curve; in most records, active means well fitted curve in the direction sought with a large enough effect; inconclusive means small, poorly fitted or top-dose-only effect, or another doubt; inactive means no such curve, though single readings can be large; an effect the other way counts as inactive or inconclusive.

Sequence of N-terminal Xaa-Pro-Lys N-methyltransferase 1 (Homo sapiens) (Q9BV86 whole entry, looked up): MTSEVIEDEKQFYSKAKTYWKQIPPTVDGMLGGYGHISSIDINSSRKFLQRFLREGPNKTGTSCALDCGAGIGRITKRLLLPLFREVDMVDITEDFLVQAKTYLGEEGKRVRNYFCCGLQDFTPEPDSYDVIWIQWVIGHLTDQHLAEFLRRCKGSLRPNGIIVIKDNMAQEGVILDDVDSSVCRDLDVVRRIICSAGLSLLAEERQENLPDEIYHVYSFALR
Sequence of Atrial natriuretic peptide receptor 1 (Homo sapiens) (P16066 whole entry, looked up): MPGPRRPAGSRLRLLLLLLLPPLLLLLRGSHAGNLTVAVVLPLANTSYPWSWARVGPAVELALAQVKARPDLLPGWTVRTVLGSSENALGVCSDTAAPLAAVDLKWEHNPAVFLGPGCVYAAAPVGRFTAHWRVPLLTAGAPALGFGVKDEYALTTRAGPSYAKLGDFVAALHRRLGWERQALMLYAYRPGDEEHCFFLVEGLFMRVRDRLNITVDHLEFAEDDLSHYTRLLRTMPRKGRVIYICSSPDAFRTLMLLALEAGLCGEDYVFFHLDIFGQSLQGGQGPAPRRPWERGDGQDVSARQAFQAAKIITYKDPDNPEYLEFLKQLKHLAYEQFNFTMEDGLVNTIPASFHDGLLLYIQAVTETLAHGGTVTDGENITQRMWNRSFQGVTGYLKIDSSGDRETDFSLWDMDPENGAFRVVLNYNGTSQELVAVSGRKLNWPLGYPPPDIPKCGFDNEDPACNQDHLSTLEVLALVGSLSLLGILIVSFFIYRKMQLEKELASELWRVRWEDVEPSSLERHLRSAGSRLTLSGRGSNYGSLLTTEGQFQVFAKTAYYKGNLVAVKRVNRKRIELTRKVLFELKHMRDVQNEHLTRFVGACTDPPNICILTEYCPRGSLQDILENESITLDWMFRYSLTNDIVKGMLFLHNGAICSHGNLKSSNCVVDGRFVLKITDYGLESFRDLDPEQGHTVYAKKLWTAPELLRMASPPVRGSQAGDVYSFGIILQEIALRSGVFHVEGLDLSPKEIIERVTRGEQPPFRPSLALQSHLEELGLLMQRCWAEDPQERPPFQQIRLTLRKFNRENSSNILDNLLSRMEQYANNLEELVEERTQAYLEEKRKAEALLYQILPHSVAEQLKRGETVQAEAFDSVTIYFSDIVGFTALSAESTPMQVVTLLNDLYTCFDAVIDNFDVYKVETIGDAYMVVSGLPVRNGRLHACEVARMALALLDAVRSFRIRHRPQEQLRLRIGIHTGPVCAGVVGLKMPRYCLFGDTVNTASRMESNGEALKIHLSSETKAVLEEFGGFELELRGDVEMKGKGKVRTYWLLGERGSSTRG
Sequence of Atrial natriuretic peptide receptor 2 (Homo sapiens) (P20594 whole entry, looked up): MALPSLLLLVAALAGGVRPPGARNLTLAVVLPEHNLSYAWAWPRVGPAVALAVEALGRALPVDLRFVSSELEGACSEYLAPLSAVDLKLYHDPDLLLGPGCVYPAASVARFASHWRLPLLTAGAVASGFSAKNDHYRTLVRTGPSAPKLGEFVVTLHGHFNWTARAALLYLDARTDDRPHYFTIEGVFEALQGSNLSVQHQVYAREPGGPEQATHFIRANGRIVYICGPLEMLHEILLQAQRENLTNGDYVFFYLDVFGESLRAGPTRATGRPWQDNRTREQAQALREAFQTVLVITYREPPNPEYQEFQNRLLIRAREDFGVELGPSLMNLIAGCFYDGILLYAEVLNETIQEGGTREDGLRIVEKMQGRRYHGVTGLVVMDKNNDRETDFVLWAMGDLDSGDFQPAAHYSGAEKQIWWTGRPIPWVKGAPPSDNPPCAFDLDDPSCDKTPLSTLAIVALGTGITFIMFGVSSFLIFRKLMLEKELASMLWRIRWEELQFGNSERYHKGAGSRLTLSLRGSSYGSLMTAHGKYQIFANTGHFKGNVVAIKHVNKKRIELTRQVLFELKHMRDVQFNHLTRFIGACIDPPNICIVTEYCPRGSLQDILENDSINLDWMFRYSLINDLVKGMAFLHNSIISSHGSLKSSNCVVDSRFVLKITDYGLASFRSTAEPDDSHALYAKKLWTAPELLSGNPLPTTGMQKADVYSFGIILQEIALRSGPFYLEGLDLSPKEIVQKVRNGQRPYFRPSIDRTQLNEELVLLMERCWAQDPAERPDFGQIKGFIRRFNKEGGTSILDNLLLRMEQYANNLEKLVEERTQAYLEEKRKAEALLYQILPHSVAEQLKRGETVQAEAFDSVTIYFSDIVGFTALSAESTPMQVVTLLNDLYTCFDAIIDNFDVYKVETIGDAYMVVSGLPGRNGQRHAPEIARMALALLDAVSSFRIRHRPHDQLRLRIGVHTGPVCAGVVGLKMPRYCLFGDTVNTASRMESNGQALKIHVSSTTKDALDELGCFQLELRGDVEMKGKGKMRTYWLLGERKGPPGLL

As to `N[C@H](C(=O)O)[C@H](Cc1ccccc1)C(=O)O`, the Potency entry in test [1], in test [2], in test [4], in [5], in test [7] and in test [8] was “inactive” throughout. Moreover, the Potency result in [9] and in test [10] was “inactive” each time. For the same compound, the activity change, negative = inhibition in test [3] is -2% [at 1.53 µM]. In addition, the result in test [6] was inactive.
For `N#Cc1cc2nc(O)c(O)nc2cc1[N+](=O)[O-]`, the Potency result in test [1], in test [11], in test [2], in [3], in test [4] and in [5] was “inactive” each time. Besides, the Potency result in test [7], in test [8], in [9] and in test [10] was “inactive” throughout.
As to `NC1C=CC=C(C(=O)O)C1` (stereo not drawn), the Potency result in test [1], in [11], in [2], in test [3], in [4] and in [5] was “inactive” throughout. Besides, the Potency result in test [7], in [8], in test [9] and in test [10] was “inactive” throughout. Also, the result in test [6] was inactive.
On to `C=C1C[C@@]23CC[C@H]4[C@@](C)(CCC[C@@]4(C)C(=O)O)[C@@H]2CC[C@]1(O)C3`, for which the Potency entry in [1], in [11], in [2], in [3], in test [4] and in [5] was “inactive” each time. For the same compound, the Potency result in [7], in [8], in test [9] and in test [10] was “inactive” throughout. Moreover, the outcome in [6] was inactive.
In the case of `O=C(O)C1=CCCNC1`, the Potency result in [1], in [2], in test [3], in [4], in test [5] and in [7] was “inactive” each time. Moreover, the Potency result in test [8] and in test [10] was “inactive” throughout. Moreover, in [6], the result was inactive.
As for `CC(C)NC[C@H](O)COc1ccc(CC(N)=O)cc1`, the Potency entry in test [1], in test [11], in [2], in [3], in test [4] and in [5] was “inactive” throughout. Moreover, the Potency entry in test [7], in test [9] and in test [10] was “inactive” throughout. In addition, the outcome in [6] was inactive.
Regarding `CC(=O)SC1CC2=CC(=O)CC[C@]2(C)C2CC[C@@]3(C)C(CC[C@@]34CCC(=O)O4)C12` (stereo partly drawn), the Potency entry in [1], in [2], in test [4], in [7], in test [8] and in test [9] was “inactive” throughout. Further, the Potency result in test [10] is “inactive”. Further, the result in test [6] was inactive.
For `Cn1c(=O)c2[nH]c(C3CCCC3)nc2n(C)c1=O`, the Potency result in test [1], in [2], in test [3], in [4], in test [5] and in [7] was “inactive” throughout. Besides, the Potency entry in test [8], in test [9] and in test [10] was “inactive” each time. Further, in [6], the result was inactive.
For `C=C1C[C@@]23CC[C@H]4[C@@](C)(CCC[C@@]4(C)C(=O)OC4OC(CO)C(O)C(O)C4O)[C@@H]2CC[C@]1(OC1OC(CO)C(O)C(O)C1OC1OC(CO)C(O)C(O)C1O)C3` (stereo partly drawn), the Potency result in test [1], in [11], in test [2], in test [3], in test [4] and in [5] was “inactive” throughout. Further, the Potency entry in test [7], in [8], in test [9] and in [10] was “inactive” each time. The result in test [6] was inactive.
Take `CO/N=C(\C(=O)N[C@@H]1C(=O)N2C(C(=O)O)=C(CSc3nc(=O)c(O)nn3C)CSC12)c1csc(N)n1` (stereo partly drawn): the Potency result in test [1], in test [11], in test [2], in test [3], in test [4] and in [5] was “inactive” throughout. Further, the Potency result in test [7], in test [8], in test [9] and in [10] was “inactive” each time. Also, the result in test [6] was inactive.
For `CCC(=O)N1CCN(C(=O)c2ccccc2)CC1`, the Potency entry in [1], in [11], in test [2], in [3], in test [4] and in [5] was “inactive” in each case. For the same compound, the Potency entry in [7], in test [8], in test [9] and in test [10] was “inactive” each time. For the same compound, the outcome in [6] was inactive.
Take `COc1ccc(-c2cc3ncc(C)n3c(Nc3ncccc3C(N)=O)n2)cc1OC`: the Potency result in test [1], in test [11], in test [3], in [4], in test [5] and in [7] was “inactive” in each case. In addition, in test [8], the Potency entry was “inactive”. The Potency was 56.2 µM (active) in test [9] and 26.7 µM (active) in [10].
Regarding `CC(=O)/C(C)=N/O`, the Potency entry in test [1], in test [2], in [3], in test [4], in [8] and in test [9] was “inactive” each time. The Potency result in test [10] is “inactive”. Moreover, the result in [6] was inactive.
With `Nc1ccc(-c2nc3ccc(-c4nc5ccc(N)cc5[nH]4)cc3[nH]2)cc1`, the Potency result in [1], in test [11], in [2], in [3], in [4] and in [8] was “inactive” each time. Besides, the Potency in test [9] is 56.2 µM (active); in test [10], 26.7 µM (active).
As for `CSc1nc(N)c2ncn([C@@H]3O[C@H](COP(=O)(O)OP(=O)(O)O)C(O)[C@H]3O)c2n1` (stereo partly drawn), the Potency entry in test [1], in test [11], in test [2], in test [3], in test [4] and in [5] was “inactive” in each case. In addition, the Potency entry in test [7], in test [8] and in [10] was “inactive” each time. Further, the outcome in test [6] was inactive.
Take `Cc1cccc(C(=O)NCN2CCN(c3ccccc3C#N)CC2)c1`: the Potency entry in test [1], in [11], in [2], in test [3], in test [4] and in test [5] was “inactive” throughout. Further, the Potency entry in [7], in test [8] and in test [12] was “inactive” in each case. Also, the outcome in [6] was inactive. The Potency in test [10] was 26.7 µM (active).
With `Cc1nc2n(c(=O)c1CCN1CCC(c3noc4cc(F)ccc34)CC1)CCCC2O` (stereo not drawn), the Potency entry in test [1], in test [11], in [3], in test [4], in test [5] and in [7] was “inactive” each time. Also, the Potency result in [8], in test [9] and in test [10] was “inactive” each time. Moreover, the result in [6] was inactive.
